Measurements published in PubChem BioAssay (Tox21).
Records with an inconclusive call do not appear. Activity calls are given as the source filed them. The call rests on the fitted dose curve.
On the % scale 0 is the no-effect control and ±100 the full control effect.

Each molecule was assayed against Acetylcholinesterase (Homo sapiens) (UniProt P22303) (assay: Acetylcholinesterase (AChE) small molecule antagonists: colormetric cell-based qHTS assay (AID 1347395; further: nearly all actives have a fitted effect of over 30% in size)). Details: SH-SY5Y cells AChE activity, colorimetric (Ellman); series mostly up to 115 µM; activity, negative = inhibition: at the top concentration.
Sequence of Acetylcholinesterase (Homo sapiens) (P22303 whole entry, looked up): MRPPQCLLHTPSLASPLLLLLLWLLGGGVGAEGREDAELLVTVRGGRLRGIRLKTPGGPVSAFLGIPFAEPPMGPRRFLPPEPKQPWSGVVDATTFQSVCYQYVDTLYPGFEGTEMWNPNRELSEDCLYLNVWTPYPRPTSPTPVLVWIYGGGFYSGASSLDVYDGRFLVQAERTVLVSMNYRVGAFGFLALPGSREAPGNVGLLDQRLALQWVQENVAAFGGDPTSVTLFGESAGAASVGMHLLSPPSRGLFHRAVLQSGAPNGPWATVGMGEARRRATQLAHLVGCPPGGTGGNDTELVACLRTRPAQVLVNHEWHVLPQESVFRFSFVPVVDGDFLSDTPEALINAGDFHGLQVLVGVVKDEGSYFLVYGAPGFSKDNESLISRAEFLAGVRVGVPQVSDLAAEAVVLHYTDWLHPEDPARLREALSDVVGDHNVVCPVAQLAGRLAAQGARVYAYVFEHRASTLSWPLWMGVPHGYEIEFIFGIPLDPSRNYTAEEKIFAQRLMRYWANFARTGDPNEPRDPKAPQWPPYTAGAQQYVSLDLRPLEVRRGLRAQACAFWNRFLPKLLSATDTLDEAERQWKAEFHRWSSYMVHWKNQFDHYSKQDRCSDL
Outline: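 After overnight attachment at 37 C, SH-SY5Y cells get 30 min compound exposure; detection cocktail (acetylthiocholine, DTNB) then incubates 90 min at 37 C, and absorbance reflects AChE-generated thiocholine.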
`CC(=O)OC(C(=O)c1ccccc1)c1ccccc1` (stereo not given) was tested, and the “activity, negative = inhibition” value was -1.76% (inactive).
`CC(CCO)CCc1ccccc1` (stereo not given) was tested, and the “activity, negative = inhibition” value was 1.11% (inactive).
In the case of `Cc1cccc2sc(N)nc12`, the “activity, negative = inhibition” value is reported as -1.25% (inactive).
In the case of `O=C[C@@H](O)[C@H](O)[C@H](O)CO`, the “activity, negative = inhibition” value is reported as 3.68% (inactive).
For `NC(=O)c1nc(-c2cccc(-c3cc(F)ccc3OCC(F)(F)C(F)(F)F)c2)n[nH]1`, the “activity, negative = inhibition” value was 2.52% (inactive).
In the case of `CC1=CC(=C(c2ccc(N)cc2)c2ccc(N)cc2)C=CC1=N`, the activity, negative = inhibition is reported as 0.517% [at 10.5 µM] (inactive).
`CC(=O)OC(C)C` was tested, and the Potency was “inactive”.
In the case of `COc1ccc(S(=O)(=O)Nc2nnc(CC(C)C)s2)cc1`, the “activity, negative = inhibition” value is reported as 3.79% [at 52.9 µM] (inactive).
In the case of `CC(C(=O)O)c1ccc(-c2ccccc2)c(F)c1` (stereo not given), the “activity, negative = inhibition” value is reported as -0.704% (inactive).
With `CCO[Si](OCC)(OCC)c1ccccc1` the “activity, negative = inhibition” value was 4.73% (inactive).
With `Cc1ccc(N=Nc2c(O)c(C(=O)O)cc3ccccc23)c(S(=O)(=O)O)c1` the “activity, negative = inhibition” value was 8.58% [at 52.9 µM] (inactive).
`CN(C)CCCNCCCN(C)C` was tested, and the “activity, negative = inhibition” value was -5.48% (inactive).
For `CCCCCCC=O`, the Potency was “inactive”.
For `O=C1CCc2ccccc2O1`, the Potency was “inactive”.
With `Cc1cc2c(OCC(CNC(C)(C)C)OC(=O)c3ccccc3)cccc2[nH]1` (stereo not given) the “activity, negative = inhibition” value was 1.53% [at 52.9 µM] (inactive).
`CN1CCC[C@H]1c1cccnc1` was tested, and the Potency was “inactive”.
In the case of `CC1CCCCC1`, the “activity, negative = inhibition” value is reported as 0.506% (inactive).
In the case of `Nc1nnc(-c2cccc(Cl)c2Cl)c(N)n1`, the “activity, negative = inhibition” value is reported as 0.215% [at 52.9 µM] (inactive).
`Cc1cc(NS(=O)(=O)c2ccc(N)cc2)nc(C)n1` was tested, and the “activity, negative = inhibition” value was 5.9% [at 52.9 µM] (inactive).
In the case of `NS(=O)(=O)c1cc2c(cc1Cl)NCNS2(=O)=O`, the “activity, negative = inhibition” value is reported as -3.95% [at 52.9 µM] (inactive).
In the case of `CC(=O)CC(=O)N(C)C`, the Potency is reported as “inactive”.
`CCCCCCOC(=O)CCCCCCCC(=O)OCCCCCC` was tested, and the “activity, negative = inhibition” value was -2.85% (inactive).
For `[Cl][Nd]([Cl])[Cl]`, the “activity, negative = inhibition” value was 0.104% (inactive).
For `CCCCCCCC(=O)[O-].CCCCCCCC(=O)[O-].[Zn+2]`, the “activity, negative = inhibition” value was 0.008% [at 52.9 µM] (inactive).
For `CC(=O)OCC(COC(C)=O)OC(C)=O`, the Potency was “inactive”.
In the case of `CC(=O)OC[C@H]1O[C@@H](n2ncc(=O)[nH]c2=O)[C@H](OC(C)=O)[C@@H]1OC(C)=O`, the “activity, negative = inhibition” value is reported as 2.62% [at 52.9 µM] (inactive).
`COc1ccc(C(C)=O)cc1` was tested, and the “activity, negative = inhibition” value was 8.66% (inactive).
For `O=C1c2ccccc2C(=O)C1c1nc2ccccc2c(Br)c1O`, the “activity, negative = inhibition” value was -2.38% (inactive).
`Nc1ccc(S(=O)(=O)c2ccc(N)cc2)cc1` was tested, and the Potency was “inactive”.
With `CCC(C)c1cc(C(C)(C)C)c(O)c(C(C)(C)C)c1` (stereo not given) the “activity, negative = inhibition” value was -2.24% (inactive).
In the case of `COc1ccccc1O`, the Potency is reported as “inactive”.
`CC(=O)c1ccccc1[N+](=O)[O-]` was tested, and the “activity, negative = inhibition” value was 0.409% (inactive).
`O=C(O)c1cc(O)c2c(c1)C(=O)c1cccc(O)c1C2=O` was tested, and the “activity, negative = inhibition” value was 0.921% (inactive).
In the case of `COc1cc(OC)nc(O[C@H](C(=O)O)C(OC)(c2ccccc2)c2ccccc2)n1`, the “activity, negative = inhibition” value is reported as -10.7% [at 52.9 µM] (inactive).
With `Cc1cc(NC(=O)C2=C(O)c3ccccc3S(=O)(=O)N2C)no1` the “activity, negative = inhibition” value was 0.786% [at 52.9 µM] (inactive).
`CCOCCn1c(C2CCN(CCc3ccc(C(C)(C)C(=O)O)cc3)CC2)nc2ccccc21` was tested, and the “activity, negative = inhibition” value was 4.77% [at 52.9 µM] (inactive).
`CCCCCCCCOc1ccc(C(=O)O)cc1` was tested, and the “activity, negative = inhibition” value was 2.33% (inactive).
For `CO[Si](CCCOCC1CO1)(OC)OC` (stereo not given), the Potency was “inactive”.
`O=C1C=CC(=O)N1c1ccccc1` was tested, and the “activity, negative = inhibition” value was 0.0711% (inactive).
`CSc1ccc(Cl)cc1` was tested, and the Potency was “inactive”.

These molecules were tested against Acetylcholinesterase (Homo sapiens) (UniProt P22303) (assay: Acetylcholinesterase (AChE) small molecule antagonists: enzyme-based qHTS assay (AID 1347397; further: nearly all actives have a fitted effect of over 55% in size)). Details: Potency: AChE enzyme activity inhibition; outcome: AChE enzyme activity inhibition; series mostly up to 115 µM; activity change, negative = inhibition: at the top concentration.
Outline: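 rhAChE 50 mU/mL (dispensed) + cpd or DMSO, 30 min RT; add DTNB/acetylthiocholine cocktail, 10 min RT; colorimetric thiocholine readout. qHTS, 1536-well format.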
For `CC(=O)OC(C(=O)c1ccccc1)c1ccccc1` (stereo not given), the “activity change, negative = inhibition” value was 0.279% (inactive).
In the case of `CC(CCO)CCc1ccccc1` (stereo not given), the “activity change, negative = inhibition” value is reported as 1.42% (inactive).
In the case of `Cc1cccc2sc(N)nc12`, the “activity change, negative = inhibition” value is reported as -0.282% (inactive).
For `O=C[C@@H](O)[C@H](O)[C@H](O)CO`, the “activity change, negative = inhibition” value was 1.5% (inactive).
With `NC(=O)c1nc(-c2cccc(-c3cc(F)ccc3OCC(F)(F)C(F)(F)F)c2)n[nH]1` the “activity change, negative = inhibition” value was -4.23% (inactive).
`CC1=CC(=C(c2ccc(N)cc2)c2ccc(N)cc2)C=CC1=N` was tested, and the activity change, negative = inhibition was 0.534% [at 10.5 µM] (inactive).
For `CC(=O)OC(C)C`, the Potency was “inactive”.
`COc1ccc(S(=O)(=O)Nc2nnc(CC(C)C)s2)cc1` was tested, and the “activity change, negative = inhibition” value was 0.693% [at 53 µM] (inactive).
In the case of `CC(C(=O)O)c1ccc(-c2ccccc2)c(F)c1` (stereo not given), the “activity change, negative = inhibition” value is reported as 1.03% (inactive).
With `CCO[Si](OCC)(OCC)c1ccccc1` the “activity change, negative = inhibition” value was 0.968% (inactive).
With `Cc1ccc(N=Nc2c(O)c(C(=O)O)cc3ccccc23)c(S(=O)(=O)O)c1` the “activity change, negative = inhibition” value was 4.37% [at 53 µM] (inactive).
In the case of `CN(C)CCCNCCCN(C)C`, the “activity change, negative = inhibition” value is reported as -0.258% (inactive).
With `CCCCCCC=O` the Potency was “inactive”.
`O=C1CCc2ccccc2O1` was tested, and the Potency was “inactive”.
`Cc1cc2c(OCC(CNC(C)(C)C)OC(=O)c3ccccc3)cccc2[nH]1` (stereo not given) was tested, and the “activity change, negative = inhibition” value was -0.978% [at 53 µM] (inactive).
In the case of `CN1CCC[C@H]1c1cccnc1`, the Potency is reported as “inactive”.
For `CC1CCCCC1`, the “activity change, negative = inhibition” value was 0.265% (inactive).
`Nc1nnc(-c2cccc(Cl)c2Cl)c(N)n1` was tested, and the “activity change, negative = inhibition” value was 0% [at 53 µM] (inactive).
`Cc1cc(NS(=O)(=O)c2ccc(N)cc2)nc(C)n1` was tested, and the “activity change, negative = inhibition” value was 0.693% [at 53 µM] (inactive).
With `NS(=O)(=O)c1cc2c(cc1Cl)NCNS2(=O)=O` the Potency was “inactive”.
`CC(=O)CC(=O)N(C)C` was tested, and the Potency was “inactive”.
For `CCCCCCOC(=O)CCCCCCCC(=O)OCCCCCC`, the “activity change, negative = inhibition” value was -0.55% (inactive).
`[Cl][Nd]([Cl])[Cl]` was tested, and the “activity change, negative = inhibition” value was 0.506% (inactive).
`CCCCCCCC(=O)[O-].CCCCCCCC(=O)[O-].[Zn+2]` was tested, and the “activity change, negative = inhibition” value was -0.136% [at 53 µM] (inactive).
In the case of `CC(=O)OCC(COC(C)=O)OC(C)=O`, the Potency is reported as “inactive”.
For `CC(=O)OC[C@H]1O[C@@H](n2ncc(=O)[nH]c2=O)[C@H](OC(C)=O)[C@@H]1OC(C)=O`, the “activity change, negative = inhibition” value was -0.0377% [at 53 µM] (inactive).
`COc1ccc(C(C)=O)cc1` was tested, and the “activity change, negative = inhibition” value was 1.27% (inactive).
`O=C1c2ccccc2C(=O)C1c1nc2ccccc2c(Br)c1O` was tested, and the “activity change, negative = inhibition” value was -22.1% (inactive).
For `Nc1ccc(S(=O)(=O)c2ccc(N)cc2)cc1`, the Potency was “inactive”.
`CCC(C)c1cc(C(C)(C)C)c(O)c(C(C)(C)C)c1` (stereo not given) was tested, and the “activity change, negative = inhibition” value was -2.32% (inactive).
In the case of `COc1ccccc1O`, the Potency is reported as “inactive”.
`CC(=O)c1ccccc1[N+](=O)[O-]` was tested, and the “activity change, negative = inhibition” value was -0.273% (inactive).
In the case of `O=C(O)c1cc(O)c2c(c1)C(=O)c1cccc(O)c1C2=O`, the “activity change, negative = inhibition” value is reported as -18.4% (inactive).
With `COc1cc(OC)nc(O[C@H](C(=O)O)C(OC)(c2ccccc2)c2ccccc2)n1` the “activity change, negative = inhibition” value was 1.77% [at 53 µM] (inactive).
`Cc1cc(NC(=O)C2=C(O)c3ccccc3S(=O)(=O)N2C)no1` was tested, and the “activity change, negative = inhibition” value was 4.31% [at 53 µM] (inactive).
With `CCOCCn1c(C2CCN(CCc3ccc(C(C)(C)C(=O)O)cc3)CC2)nc2ccccc21` the “activity change, negative = inhibition” value was -0.0925% [at 53 µM] (inactive).
For `CCCCCCCCOc1ccc(C(=O)O)cc1`, the “activity change, negative = inhibition” value was 0.818% (inactive).
For `CO[Si](CCCOCC1CO1)(OC)OC` (stereo not given), the Potency was “inactive”.
`O=C1C=CC(=O)N1c1ccccc1` was tested, and the “activity change, negative = inhibition” value was -14.6% (inactive).
`CSc1ccc(Cl)cc1` was tested, and the Potency was “inactive”.
